PTAP TSG101 blk: qHTS Assay for Iinhibitors of HIV-1 Budding by Blocking the Interaction of PTAP/TSG101; Tumor susceptibility gene 101 protein (Homo sapiens), Q99816; 340,000 tested, under 10 active; Fluorescence polarization, FITC-PTAP peptide / Tsg101 binding; Potency, µM (series often up to 115 µM), without a hit: top-dose activity change, negative = inhibition, most hits filed as inhibitors; active means well fitted inhibition curve with a large enough effect in the main read-out, with a control signal flat, not every such curve was filed as active; inconclusive means small, poorly fitted or top-dose-only effect, or effect the other way, or a change in a side signal; inactive means no such curve, though single readings can be large or run the other way; further: % of control where 0% means no effect
Target sequence (Q99816 whole entry, looked up): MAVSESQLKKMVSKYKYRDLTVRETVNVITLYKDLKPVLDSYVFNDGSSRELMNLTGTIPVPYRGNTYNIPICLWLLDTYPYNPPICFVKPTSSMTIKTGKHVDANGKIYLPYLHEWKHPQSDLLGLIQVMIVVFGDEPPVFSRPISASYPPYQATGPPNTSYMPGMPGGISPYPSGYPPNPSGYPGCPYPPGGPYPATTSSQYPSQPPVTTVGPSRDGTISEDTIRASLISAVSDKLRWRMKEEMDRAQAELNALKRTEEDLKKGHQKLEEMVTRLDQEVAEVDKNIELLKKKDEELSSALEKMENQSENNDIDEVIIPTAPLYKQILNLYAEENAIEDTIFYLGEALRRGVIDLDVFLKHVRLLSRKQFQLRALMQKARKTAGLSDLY
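Fluorescence polarization binding of Tsg101 binding domain (10 uM final) to FITC-labeled PTAP peptide (50 nM final) in HEPES pH 7.5 buffer with NaCl, Tween 20, EDTA, TCEP. Compounds added before peptide; binding 20 min at RT.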
Eya2 phos inh: qHTS Assay for Inhibitors of the Phosphatase Activity of Eya2; Potency, µM (doses to about 76.9 µM), without a hit: at the top dose activity, negative = inhibition, usual class: inhibitors; 0.006% of 330,000 active; AID 488837, 2010; Protein phosphatase EYA2 (Homo sapiens), O00167; recombinant Eya2, OMFP fluorescence dephosphorylation (OMFP is methylfluorescein phosphate); further: on the % scale 0 is the no-effect control and ±100 the full control effect
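Eya2 protein (added as 0.2 uM solution) was preincubated with compound for 10 min at ambient temperature in 50 mM HEPES pH 7.5, 50 mM NaCl, 5 uM MgCl2, 0.05% BSA, 1 mM DTT. OMFP (added at 50 uM) then reacted 10 min; fluorescence read at 485/525 nm.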
ALOX12 inh: Primary qHTS assay for inhibitors of human arachidonate 12S-lipoxygenase (ALOX12): Round 2; Polyunsaturated fatty acid lipoxygenase ALOX12 (Homo sapiens), P18054; purified 12hLO, xylenol orange hydroperoxide absorbance; Potency, µM (highest dose often 108 µM), for the others: top-dose activity change, negative = inhibition, usual class: inhibitors; 1.1% of 580,000 active; further: on the % scale 0 is the no-effect control and ±100 the full control effect
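Purified human 12hLO (150 nM final) in 25 mM Hepes, 0.01% Triton X-100, pH 7.0 was preincubated 15 min at room temperature with compound. Then 40 uM arachidonic acid was added, 30 min. Hydroperoxide was read by Fe-XO absorbance ratio 573/405 nm.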
USP2a inh: qHTS Assay for Inhibitors of Ubiquitin-specific Protease USP2a Using CHOP2 as the Reporter | Ubiquitin carboxyl-terminal hydrolase 2 (Homo sapiens), O75604 | Potency, µM (top dose mostly 38.3 µM), for inactives: top-dose activity change, negative = inhibition, most hits filed as inhibitors | AID 463254, 2010 | 0.01% of 330,000 active | USP2 core, Ub-CHOP2 coupled fluorogenic reporter, 485/531;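 further: plate controls were DMSO wells for no effect and full inhibition by NEM control for full effect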
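Deubiquitinase activity read as fluorescence (485/531 nm) after Ub-CHOP2 cleavage activates the enterokinase reporter on its substrate; USP2 core 10nM, Ub-CHOP2 and substrate 25nM each, 30min compound preincubation then 60min RT; data normalized to NEM, curves fitted.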
Starred values were filed as active, the others as inactive; ? = inconclusive; · = not tested or not shown; [ ] = dose if it differs, or a comment. Compounds with a hit are over-represented: about 1.1% of the library has one in this group of screens. Unless noted, the call rests on the fitted dose curve; in most records, active means well fitted curve in the direction sought with a large enough effect; inconclusive means small, poorly fitted or top-dose-only effect, or another doubt; inactive means no such curve, though single readings can be large; an effect the other way counts as inactive or inconclusive. Potency means the concentration at half of the fitted maximal effect.

SMILES	PTAP TSG101 blk	Eya2 phos inh	ALOX12 inh	USP2a inh
O=C(N/C(=C/c1cccc(Br)c1)c1nc(=S)[nH][nH]1)c1ccccc1	-2%	-17%	35µM*	3%
N#CC1=C(N)N(c2cccc(C(F)(F)F)c2)C2=C(C(=O)CCC2)C12C(=O)Nc1ccc(F)cc12 (stereo unspecified)	·	·	31%	·
CCOc1ccc(C(C)NC(=S)NCc2ccc(Cl)cc2)cc1 (stereo unspecified)	-2%	-2%	40µM*	6%
CC(=O)c1cc(Br)ccc1OCC(=O)N1CCN(C(=O)c2cccs2)CC1	·	·	3%	·
COC(=O)COc1cccc(N)c1	·	·	13µM*	·
Cc1ccc(NC(=S)NCCC2=CCCCC2)cc1	2%	-7%	?	0%
O=[N+]([O-])c1ccc(/C=N/Nc2cccc(Cl)c2)cc1	·	·	3.2µM*	·
NCCCCN1CCCCC1	·	·	16%	·
CCOC(=O)C1=C(O)/C(=C\c2cc(C)n(-c3ccc(F)cc3)c2C)N=C1C	2%	11%	35µM*	1%
O=C(NCCc1noc(-c2ccncc2)n1)c1ccccc1F	·	·	28µM*	·
Cc1ccccc1C(=O)NC(=S)NCCc1ccccc1	1%	1%	28µM*	1%
O=C1CCCCC(Cc2ccccc2)(C(=O)Nc2ccc(F)cc2)N1 (stereo unspecified)	·	·	-3%	·
O=c1cc(O)c(-c2ccc(Cl)cc2)c(Cl)[nH]1	-2%	-14%	?	4%
CCc1ccc(NC(=O)CCC2CCCCC2)cc1	·	·	23%	·
Cc1ccc(-c2ccc(/C=N/NC(N)=S)o2)cc1	-5%	-10%	45µM*	1%
COc1ccc(CN2C(=O)[C@@H]3C[C@@H](CN3C3CCC3)Oc3ccccc32)cc1	·	·	165%[176 µM]	·
CCn1nc(C(=O)Nc2nc3ccccc3n2CC)c2ccccc2c1=O	·	·	39%	·
O=C1Nc2ccccc2SC1c1ccccc1 (stereo unspecified)	-6%	-6%	0%	4%
Cc1ccc(-c2cc([C@H]3[C@@H]4C=CCC[C@@]4(C)C(=O)N3Cc3ccccc3)ccc2F)cc1	0%	-15%	-57%	11%
COc1ccc([C@H]2C[C@@H](O)[C@@H](O)[C@@H]2NC(=O)c2nc3ccccc3s2)cc1	·	·	8%[176 µM]	·
COc1ccc2cc(C(=O)/C=C/c3cccs3)ccc2c1	·	·	-16%	·
COc1ccccc1/C(C)=N/NC(=S)NCc1ccccc1	0%	-14%	40µM*	0%
CSc1nsc(SCC(=O)Nc2ccc(O)c(C(=O)O)c2)n1	-5%	18%	40µM*	0%
OC1(CN2CCCN(c3nc4ccccc4s3)CC2)CNCCOC1 (stereo unspecified)	·	·	70%	·
CN(CCc1ccccn1)c1ncccc1CNC(=O)c1cc(C2CC2)no1	·	·	11%	·
SMILES	PTAP TSG101 blk	Eya2 phos inh	ALOX12 inh	USP2a inh
COc1cc(CCNC(=O)c2cc(=O)c3ccccc3o2)ccc1OC(F)F	·	·	17%	·
COc1ccc(C(=O)OCC(=O)Nc2ncc([N+](=O)[O-])s2)cc1OC	-6%	3%	35µM*	-1%
CCC1(C)CC(C(N)=S)CCO1 (stereo unspecified)	2%	3%	8.9µM*	-2%
Cc1c2cnn(CC(=O)Nc3c(F)c(F)cc(F)c3F)c(=O)c2c(C)n1Cc1ccccc1F	-4%	3%	20µM*	2%
O=C(Cn1nc(-c2ccc(F)cc2)ccc1=O)NC1CCCc2c1[nH]c1ccccc21 (stereo unspecified)	·	·	35µM*	·
CC(C)NC(=O)N[C@H]1C[C@@H](c2nc(-c3ccc4c(c3)OCO4)no2)N(C)C1	·	·	22µM*	·
CCCCCC1=CCC/C1=N/NC(=S)NCCOC	·	·	40µM*	·
Cc1ccc(-c2[nH]c3ccccc3c2C=O)cc1C	·	·	13%	·
Cc1cccc(C)c1OCc1n[nH]c(=S)o1	1%	6%	45µM*	2%
CN1CCN(c2ncc3nc(-c4cn(C)c5ccccc45)c(=O)n(-c4ccccc4)c3n2)CC1	·	·	6.3µM*	·
CC1(C)CC(N2CCCCC2)=CC(=NCCCN2CCOCC2)C1	·	·	22µM*	·
CN1CCCC1CCNc1nccc(-c2cnn(-c3ccc(F)cc3)c2)n1 (stereo unspecified)	·	·	58%	·
C/C(=N\NC(=S)NCCc1ccccc1)c1cccc(Br)c1	1%	3%	45µM*	-1%
COc1cc(OC)c(NC(=O)c2ncoc2-c2ccc(C)o2)cc1Cl	·	·	-5%	·
O=c1cc(-c2ccc(O)c(O)c2)oc2ccc3ccccc3c12	-1%	-36%	?	0%
Cc1ccccc1-c1cc(C(=O)NCc2cccc(Br)c2)n(CC2CC(c3cccnc3)=NO2)n1 (stereo unspecified)	-6%	4%	40µM*	-25%
NC(=O)c1ccccc1NC(=O)c1cc(=O)c2ccccc2o1	·	·	5%	·
Cc1cc(NC(=O)CCN2CCN(C/C=C/c3ccccc3)CC2)ccc1Br	0%	-11%	6.3µM*	4%
CCCCCCCCCCCCCCCC[n+]1ccccc1	0%	·	?	·
COc1ccc(C(=O)N2CCN(C3CCCCC3)CC2)cc1OC	-4%	4%	0.63µM*	1%
CN1/C(=C\C(=O)COC(=O)c2ccc(O)c(O)c2)C(C)(C)c2ccccc21	1%	2%	10µM*	-5%
C=CC(O)CCCCC (stereo unspecified)	·	·	13%[176 µM]	·
CN(CC(=O)Nc1ccc(Cl)cc1)C(=O)c1ccc(S(=O)(=O)Nc2ccccc2)cc1	-1%	-35%	-18%	1%
CCOC(=O)C1=C(Cc2ccc(C)cc2)C(=O)c2ccccc2C1=O	·	16%	11µM*	4%
CN1/C(=C\C(=S)NC(=O)c2ccccc2Cl)C(C)(C)c2ccccc21	0%	-4%	25µM*	0%
Cc1ccc(C(=O)/C=C/c2ccc(-c3cc(Cl)ccc3Cl)o2)cc1	·	·	5µM*	·
Cc1cn([C@H]2C[C@H](O)[C@@H](CNS(=O)(=O)N3CCCC3)O2)c(=O)[nH]c1=O	·	·	7.9µM*	·
